How the values were obtained:
Experiment in all cases: log2 ratio of Biotin-Ahx-Ub-VS probe labelling (fragment/DMSO); higher = less target engagement (more negative = stronger competition), active = hit call of the paper (q ≤ 0.05, log2 ratio ≤ -1)
Conditions in all cases: compound concentration: 200 uM; treatment time: 3 h
USP42 = molecular target: T1, USP42 (UniProt Q9H9J4)
T1 sequence (whole entry): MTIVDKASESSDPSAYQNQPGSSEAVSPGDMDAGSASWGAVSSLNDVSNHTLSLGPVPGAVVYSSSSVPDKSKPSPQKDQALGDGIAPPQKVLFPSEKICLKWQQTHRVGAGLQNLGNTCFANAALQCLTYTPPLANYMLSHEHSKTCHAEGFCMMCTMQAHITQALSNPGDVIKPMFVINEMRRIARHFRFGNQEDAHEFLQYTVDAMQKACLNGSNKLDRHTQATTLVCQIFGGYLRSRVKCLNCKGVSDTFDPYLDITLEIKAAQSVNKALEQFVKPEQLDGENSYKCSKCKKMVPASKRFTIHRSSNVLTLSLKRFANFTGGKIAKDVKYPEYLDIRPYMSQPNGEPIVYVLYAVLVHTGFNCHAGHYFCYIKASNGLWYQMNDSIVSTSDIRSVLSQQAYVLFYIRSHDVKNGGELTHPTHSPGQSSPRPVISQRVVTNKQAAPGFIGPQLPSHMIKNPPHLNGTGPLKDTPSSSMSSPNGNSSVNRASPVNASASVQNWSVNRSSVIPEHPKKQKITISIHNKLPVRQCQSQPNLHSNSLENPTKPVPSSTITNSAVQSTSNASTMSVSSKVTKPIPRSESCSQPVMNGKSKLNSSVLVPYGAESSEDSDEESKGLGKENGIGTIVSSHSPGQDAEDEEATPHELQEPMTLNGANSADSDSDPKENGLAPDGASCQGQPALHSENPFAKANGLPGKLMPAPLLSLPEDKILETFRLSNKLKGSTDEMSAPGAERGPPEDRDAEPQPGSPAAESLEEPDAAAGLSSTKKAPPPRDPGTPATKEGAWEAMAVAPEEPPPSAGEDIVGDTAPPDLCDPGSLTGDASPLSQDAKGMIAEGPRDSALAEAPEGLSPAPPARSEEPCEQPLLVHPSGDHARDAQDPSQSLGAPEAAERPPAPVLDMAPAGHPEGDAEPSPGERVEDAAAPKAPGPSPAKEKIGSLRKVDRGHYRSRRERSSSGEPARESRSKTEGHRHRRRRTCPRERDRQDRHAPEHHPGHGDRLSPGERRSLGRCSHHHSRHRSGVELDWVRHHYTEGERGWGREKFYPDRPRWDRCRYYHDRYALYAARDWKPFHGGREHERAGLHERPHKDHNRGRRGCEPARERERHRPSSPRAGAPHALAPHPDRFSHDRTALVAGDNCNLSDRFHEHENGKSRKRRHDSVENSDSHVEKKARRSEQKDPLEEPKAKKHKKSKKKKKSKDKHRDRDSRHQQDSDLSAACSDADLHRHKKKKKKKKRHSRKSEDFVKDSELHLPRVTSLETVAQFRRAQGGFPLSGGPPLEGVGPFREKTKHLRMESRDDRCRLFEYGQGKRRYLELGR
In short: (§1)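 HEK293T lysate (495 µg per sample, in Tris/CHAPS/IGEPAL buffer with protease inhibitors) was treated in triplicate with fragment at 200 µM or with DMSO for 3 h. It was then treated with Biotin-Ahx-Ub-VS (0.5 µM final) for 1 h. Labelled DUBs were NeutrAvidin-enriched, digested with LysC and trypsin, and run by diaPASEF LC-MS/MS. Spectronaut label-free quantities were global-median-normalised. Values are average log2 ratios fragment/DMSO by unpaired t-test, using proteins with ≥2 unique peptides.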

USP46 = USP46 (UniProt P62068)
In short: as §1

USP47 = molecular target: T2, USP47 (UniProt Q96K76)
T2 sequence (whole entry): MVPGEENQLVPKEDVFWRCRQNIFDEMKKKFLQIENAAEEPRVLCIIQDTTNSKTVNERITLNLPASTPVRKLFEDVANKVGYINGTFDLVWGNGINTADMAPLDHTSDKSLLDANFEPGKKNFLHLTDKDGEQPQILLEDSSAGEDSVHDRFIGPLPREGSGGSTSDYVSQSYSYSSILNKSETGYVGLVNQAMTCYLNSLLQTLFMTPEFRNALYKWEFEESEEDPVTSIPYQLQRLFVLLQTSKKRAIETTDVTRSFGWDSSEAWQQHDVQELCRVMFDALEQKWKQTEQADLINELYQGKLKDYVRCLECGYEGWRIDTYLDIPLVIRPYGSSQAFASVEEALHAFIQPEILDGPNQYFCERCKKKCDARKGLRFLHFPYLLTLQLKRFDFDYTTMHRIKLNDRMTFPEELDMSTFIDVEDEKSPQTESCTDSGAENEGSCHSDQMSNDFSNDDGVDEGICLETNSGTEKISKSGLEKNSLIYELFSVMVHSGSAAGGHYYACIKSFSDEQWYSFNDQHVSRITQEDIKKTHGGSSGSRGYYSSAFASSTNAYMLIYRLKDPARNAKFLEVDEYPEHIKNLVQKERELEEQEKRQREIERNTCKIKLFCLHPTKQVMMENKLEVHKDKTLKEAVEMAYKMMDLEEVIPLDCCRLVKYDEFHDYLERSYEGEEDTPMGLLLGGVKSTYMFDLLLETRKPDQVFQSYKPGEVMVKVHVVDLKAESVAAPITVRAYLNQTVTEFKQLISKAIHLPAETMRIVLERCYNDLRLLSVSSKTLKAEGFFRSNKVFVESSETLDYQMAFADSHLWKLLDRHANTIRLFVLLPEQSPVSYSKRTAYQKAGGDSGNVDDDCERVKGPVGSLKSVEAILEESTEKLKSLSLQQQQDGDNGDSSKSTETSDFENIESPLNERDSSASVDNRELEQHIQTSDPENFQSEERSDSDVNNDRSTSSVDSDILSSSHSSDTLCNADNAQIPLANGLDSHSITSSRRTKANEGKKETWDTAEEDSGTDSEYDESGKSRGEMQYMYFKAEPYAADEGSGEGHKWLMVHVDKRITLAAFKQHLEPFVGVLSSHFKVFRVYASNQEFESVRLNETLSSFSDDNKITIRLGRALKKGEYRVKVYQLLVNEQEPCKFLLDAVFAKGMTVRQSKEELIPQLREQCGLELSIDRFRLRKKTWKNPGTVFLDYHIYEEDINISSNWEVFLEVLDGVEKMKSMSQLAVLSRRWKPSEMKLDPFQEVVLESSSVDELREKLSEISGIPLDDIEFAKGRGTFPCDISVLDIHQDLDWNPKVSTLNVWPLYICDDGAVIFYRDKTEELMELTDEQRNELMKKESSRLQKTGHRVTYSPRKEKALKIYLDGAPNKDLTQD
In short: as §1

USP48 = molecular target: T3, USP48 (UniProt Q86UV5)
T3 sequence (whole entry): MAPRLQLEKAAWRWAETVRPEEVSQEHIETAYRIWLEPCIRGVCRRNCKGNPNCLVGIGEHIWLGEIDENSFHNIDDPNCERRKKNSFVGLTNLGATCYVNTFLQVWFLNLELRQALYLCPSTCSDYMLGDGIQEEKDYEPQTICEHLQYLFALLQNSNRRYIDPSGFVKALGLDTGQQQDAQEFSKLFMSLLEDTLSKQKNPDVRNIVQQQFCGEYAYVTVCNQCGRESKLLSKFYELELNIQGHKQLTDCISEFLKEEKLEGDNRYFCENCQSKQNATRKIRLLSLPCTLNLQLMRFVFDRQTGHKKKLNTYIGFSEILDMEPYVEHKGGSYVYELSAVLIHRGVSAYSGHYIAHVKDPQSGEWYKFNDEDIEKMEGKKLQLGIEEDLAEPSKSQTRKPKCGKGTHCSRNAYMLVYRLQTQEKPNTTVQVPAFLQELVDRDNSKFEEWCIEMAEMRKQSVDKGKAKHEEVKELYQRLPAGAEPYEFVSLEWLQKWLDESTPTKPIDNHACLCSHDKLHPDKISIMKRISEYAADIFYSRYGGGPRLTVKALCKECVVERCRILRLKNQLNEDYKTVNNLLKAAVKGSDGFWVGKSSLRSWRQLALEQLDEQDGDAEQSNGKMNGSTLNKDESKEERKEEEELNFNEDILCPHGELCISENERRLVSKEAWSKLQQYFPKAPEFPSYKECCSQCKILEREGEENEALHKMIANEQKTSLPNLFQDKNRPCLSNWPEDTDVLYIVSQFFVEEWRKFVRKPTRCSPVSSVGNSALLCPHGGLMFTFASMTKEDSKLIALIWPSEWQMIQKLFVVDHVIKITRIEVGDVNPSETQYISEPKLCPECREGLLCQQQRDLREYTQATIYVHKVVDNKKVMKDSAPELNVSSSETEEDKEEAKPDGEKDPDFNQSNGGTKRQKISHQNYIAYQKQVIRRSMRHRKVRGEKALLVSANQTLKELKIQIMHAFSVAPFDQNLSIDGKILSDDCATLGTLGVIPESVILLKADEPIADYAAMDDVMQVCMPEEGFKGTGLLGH
In short: as §1

USP5 = molecular target: T4, USP5 (UniProt P45974)
T4 sequence (whole entry): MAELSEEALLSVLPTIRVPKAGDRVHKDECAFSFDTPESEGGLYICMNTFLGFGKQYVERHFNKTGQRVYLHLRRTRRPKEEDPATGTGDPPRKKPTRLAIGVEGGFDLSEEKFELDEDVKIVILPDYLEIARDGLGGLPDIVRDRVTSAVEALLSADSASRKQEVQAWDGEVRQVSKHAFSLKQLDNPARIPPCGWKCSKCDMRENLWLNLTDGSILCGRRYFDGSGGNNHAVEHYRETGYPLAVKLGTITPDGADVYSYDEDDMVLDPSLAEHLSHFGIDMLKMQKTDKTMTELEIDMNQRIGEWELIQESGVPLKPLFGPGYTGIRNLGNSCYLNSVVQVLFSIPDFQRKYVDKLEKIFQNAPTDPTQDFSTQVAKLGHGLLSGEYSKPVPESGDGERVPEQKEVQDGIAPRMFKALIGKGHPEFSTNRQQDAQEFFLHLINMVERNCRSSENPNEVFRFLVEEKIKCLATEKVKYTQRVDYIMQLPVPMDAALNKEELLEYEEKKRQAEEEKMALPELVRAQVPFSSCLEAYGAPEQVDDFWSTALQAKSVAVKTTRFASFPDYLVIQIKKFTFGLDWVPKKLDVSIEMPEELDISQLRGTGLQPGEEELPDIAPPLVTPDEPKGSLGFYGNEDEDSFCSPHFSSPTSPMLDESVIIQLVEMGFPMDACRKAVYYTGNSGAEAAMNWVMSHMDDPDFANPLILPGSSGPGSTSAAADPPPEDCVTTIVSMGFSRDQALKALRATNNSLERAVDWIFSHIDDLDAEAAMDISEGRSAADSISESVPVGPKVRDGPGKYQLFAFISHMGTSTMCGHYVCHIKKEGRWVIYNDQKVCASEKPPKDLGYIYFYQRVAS
In short: as §1

USP54 = USP54 (UniProt Q70EL1)
In short: as §1

USP7 = USP7 (UniProt Q93009)
In short: as §1

USP8 = molecular target: T5, USP8 (UniProt P40818)
T5 sequence (whole entry): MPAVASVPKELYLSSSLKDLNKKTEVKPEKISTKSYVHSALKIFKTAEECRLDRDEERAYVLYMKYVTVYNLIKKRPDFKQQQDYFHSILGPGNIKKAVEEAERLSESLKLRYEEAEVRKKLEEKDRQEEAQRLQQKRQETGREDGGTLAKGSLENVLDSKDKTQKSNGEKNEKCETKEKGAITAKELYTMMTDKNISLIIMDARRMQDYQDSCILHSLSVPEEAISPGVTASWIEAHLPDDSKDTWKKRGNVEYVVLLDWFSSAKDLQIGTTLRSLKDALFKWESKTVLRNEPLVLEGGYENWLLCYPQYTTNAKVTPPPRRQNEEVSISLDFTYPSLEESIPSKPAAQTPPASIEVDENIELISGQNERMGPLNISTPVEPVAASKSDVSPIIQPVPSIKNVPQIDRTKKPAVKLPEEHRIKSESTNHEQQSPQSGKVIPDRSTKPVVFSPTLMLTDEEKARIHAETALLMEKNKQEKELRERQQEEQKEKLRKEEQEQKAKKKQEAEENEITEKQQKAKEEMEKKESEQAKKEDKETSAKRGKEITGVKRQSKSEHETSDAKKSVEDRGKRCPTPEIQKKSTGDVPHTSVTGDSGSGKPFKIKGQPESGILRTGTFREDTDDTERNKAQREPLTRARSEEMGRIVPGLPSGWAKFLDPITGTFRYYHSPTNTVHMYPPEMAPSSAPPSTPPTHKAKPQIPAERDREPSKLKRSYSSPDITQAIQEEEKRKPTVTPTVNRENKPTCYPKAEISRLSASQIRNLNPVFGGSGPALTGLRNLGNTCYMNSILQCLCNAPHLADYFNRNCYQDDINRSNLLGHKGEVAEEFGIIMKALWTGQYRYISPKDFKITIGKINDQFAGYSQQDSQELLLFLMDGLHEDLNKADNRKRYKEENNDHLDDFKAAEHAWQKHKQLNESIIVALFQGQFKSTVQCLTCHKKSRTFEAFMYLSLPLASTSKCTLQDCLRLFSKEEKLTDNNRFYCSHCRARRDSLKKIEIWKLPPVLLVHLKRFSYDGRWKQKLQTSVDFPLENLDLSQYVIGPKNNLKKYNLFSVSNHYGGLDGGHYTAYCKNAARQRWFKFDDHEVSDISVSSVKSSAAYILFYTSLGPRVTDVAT
In short: as §1

Measured: log2 ratio of Biotin-Ahx-Ub-VS probe labelling

USP54, sequence (Q70EL1 whole entry): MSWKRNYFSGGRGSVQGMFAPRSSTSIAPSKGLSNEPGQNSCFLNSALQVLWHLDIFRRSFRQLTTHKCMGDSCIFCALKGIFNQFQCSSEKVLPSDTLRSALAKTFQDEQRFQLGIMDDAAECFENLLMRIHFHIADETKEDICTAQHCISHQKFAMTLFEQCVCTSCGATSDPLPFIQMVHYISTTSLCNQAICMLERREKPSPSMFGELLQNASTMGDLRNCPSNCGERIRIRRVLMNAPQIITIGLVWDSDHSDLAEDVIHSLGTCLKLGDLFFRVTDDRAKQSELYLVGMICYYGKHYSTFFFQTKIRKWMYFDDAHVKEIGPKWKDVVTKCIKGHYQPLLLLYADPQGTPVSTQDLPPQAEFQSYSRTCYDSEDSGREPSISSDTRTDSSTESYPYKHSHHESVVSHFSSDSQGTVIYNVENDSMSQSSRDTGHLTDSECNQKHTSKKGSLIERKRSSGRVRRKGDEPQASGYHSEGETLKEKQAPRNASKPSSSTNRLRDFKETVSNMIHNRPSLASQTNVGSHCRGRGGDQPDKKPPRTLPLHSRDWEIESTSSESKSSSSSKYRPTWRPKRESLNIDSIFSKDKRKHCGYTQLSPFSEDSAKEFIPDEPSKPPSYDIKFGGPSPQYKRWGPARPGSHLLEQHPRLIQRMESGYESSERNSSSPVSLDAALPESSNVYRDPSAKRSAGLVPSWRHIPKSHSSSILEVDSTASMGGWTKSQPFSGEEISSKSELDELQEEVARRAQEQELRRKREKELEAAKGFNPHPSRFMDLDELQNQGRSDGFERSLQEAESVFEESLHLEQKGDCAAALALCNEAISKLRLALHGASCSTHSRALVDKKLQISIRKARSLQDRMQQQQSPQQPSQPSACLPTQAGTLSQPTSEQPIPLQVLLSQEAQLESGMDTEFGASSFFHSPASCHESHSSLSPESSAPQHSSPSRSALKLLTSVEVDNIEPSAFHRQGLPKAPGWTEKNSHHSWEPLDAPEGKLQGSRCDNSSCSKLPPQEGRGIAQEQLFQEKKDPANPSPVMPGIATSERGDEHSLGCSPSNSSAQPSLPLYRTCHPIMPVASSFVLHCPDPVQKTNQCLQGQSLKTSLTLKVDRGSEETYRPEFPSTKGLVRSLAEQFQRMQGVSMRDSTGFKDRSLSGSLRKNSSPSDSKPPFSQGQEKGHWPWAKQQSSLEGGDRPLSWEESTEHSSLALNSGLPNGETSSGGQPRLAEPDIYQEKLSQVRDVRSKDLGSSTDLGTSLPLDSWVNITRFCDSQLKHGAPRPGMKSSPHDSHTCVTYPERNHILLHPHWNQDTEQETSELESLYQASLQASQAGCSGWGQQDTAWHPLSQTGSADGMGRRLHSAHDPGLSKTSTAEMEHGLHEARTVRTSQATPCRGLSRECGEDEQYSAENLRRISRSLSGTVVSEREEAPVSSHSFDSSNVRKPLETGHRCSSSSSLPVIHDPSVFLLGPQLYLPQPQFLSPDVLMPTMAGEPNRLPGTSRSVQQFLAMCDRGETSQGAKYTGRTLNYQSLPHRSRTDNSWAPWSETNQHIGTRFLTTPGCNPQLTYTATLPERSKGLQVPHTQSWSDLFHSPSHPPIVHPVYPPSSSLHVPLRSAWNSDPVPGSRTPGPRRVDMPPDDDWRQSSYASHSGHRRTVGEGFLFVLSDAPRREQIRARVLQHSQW
USP46, sequence (P62068 whole entry): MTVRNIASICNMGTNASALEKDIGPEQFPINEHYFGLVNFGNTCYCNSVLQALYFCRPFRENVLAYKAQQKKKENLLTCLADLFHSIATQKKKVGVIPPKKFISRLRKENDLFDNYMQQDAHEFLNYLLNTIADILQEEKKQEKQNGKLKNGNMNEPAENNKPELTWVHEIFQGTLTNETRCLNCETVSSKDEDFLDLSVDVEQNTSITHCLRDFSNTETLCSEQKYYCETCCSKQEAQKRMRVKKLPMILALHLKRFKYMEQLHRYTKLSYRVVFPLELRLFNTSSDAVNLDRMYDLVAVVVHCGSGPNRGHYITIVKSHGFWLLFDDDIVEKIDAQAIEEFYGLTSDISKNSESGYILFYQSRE
USP7, sequence (Q93009 whole entry, looked up): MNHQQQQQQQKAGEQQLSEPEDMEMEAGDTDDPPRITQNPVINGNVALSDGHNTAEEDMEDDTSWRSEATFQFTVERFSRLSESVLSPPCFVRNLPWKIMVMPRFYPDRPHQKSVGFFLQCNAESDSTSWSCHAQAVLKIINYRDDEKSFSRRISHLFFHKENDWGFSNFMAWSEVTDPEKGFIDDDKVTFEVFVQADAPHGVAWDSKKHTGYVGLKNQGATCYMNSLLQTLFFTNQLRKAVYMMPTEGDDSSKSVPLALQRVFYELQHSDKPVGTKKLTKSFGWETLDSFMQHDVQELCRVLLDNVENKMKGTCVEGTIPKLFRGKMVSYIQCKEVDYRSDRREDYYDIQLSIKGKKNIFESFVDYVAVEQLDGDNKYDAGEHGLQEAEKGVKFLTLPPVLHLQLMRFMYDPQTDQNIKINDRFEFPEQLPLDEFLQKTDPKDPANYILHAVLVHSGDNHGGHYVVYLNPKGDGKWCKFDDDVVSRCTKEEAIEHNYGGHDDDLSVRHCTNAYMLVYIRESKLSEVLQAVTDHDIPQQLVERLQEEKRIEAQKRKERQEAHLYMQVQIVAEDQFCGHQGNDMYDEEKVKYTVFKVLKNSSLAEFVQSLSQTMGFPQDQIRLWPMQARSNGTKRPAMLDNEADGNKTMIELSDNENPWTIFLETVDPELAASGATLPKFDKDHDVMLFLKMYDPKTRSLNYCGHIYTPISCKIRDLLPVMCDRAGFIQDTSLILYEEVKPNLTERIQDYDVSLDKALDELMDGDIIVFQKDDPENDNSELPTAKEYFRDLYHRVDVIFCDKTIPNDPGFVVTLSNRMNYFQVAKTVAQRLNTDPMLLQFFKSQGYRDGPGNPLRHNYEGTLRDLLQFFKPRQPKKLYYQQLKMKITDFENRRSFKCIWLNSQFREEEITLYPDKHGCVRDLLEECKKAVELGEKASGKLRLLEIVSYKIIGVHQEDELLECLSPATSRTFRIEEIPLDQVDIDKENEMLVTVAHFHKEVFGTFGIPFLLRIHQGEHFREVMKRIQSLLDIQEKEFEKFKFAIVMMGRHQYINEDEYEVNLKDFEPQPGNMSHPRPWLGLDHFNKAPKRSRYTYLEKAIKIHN

Cc1ccc(N(CCC#N)C(=O)CCl)cc1C
inactive: USP42 -0.126 | USP46 -0.12 | USP47 -0.28 | USP5 0.408 | USP54 -0.137 | USP8 -0.394
active: USP48 -1.01 | USP7 -1.27
